Data on 25 molecules can be found in the supplement of paper PMC4709259.

Where a name gives a salt, the structure may show the parent alone. ± gives the standard deviation.

The subject of assay [1] is Jurkat. The assay is described as follows: mean cell size (FSC-A) relative to DMSO control (fraction of control); higher = larger cells. Conditions: 48 h. Put shortly: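 Jurkat cells at 600 cells/µl were incubated for 1 h and then treated for 48h with the Enzo Screen-Well FDA Approved Drug Library v2.0 at 25µM, with DMSO at 0.9% (v/v) final. Compounds that reduced counts below 20% of controls were retested in 10-fold dilutions down to 25nM. Cell count and mean cell size, taken as forward scatter area, were measured by flow cytometry relative to solvent-only controls. Each plate carried 6-12 controls, and values are means of 3 biological replicates.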

Assay [2] has as its system Jurkat. Kind of assay: cell count relative to DMSO control (fraction of control); higher = more cells (less growth inhibition). Conditions: 48 h.

For the molecule `CO[C@H]1C[C@@H]2CC[C@@H](C)[C@@](O)(O2)C(=O)C(=O)N2CCCC[C@H]2C(=O)O[C@H]([C@H](C)C[C@@H]2CC[C@@H](OCCO)[C@H](OC)C2)CC(=O)[C@H](C)/C=C(\C)[C@@H](O)[C@@H](OC)C(=O)[C@H](C)C[C@H](C)/C=C/C=C/C=C/1C` [Everolimus] (concentration: 2.5 µM), in the assay on Jurkat [1], the mean cell size was 0.761 ± 0.015. Also, in the assay with Jurkat [2], the cell count was found to be 0.552 ± 0.072.

The molecule `C[C@@H]1NC(=O)[C@@H](N)CNC(=O)[C@H](C2CCNC(=N)N2)NC(=O)/C(=C/NC(N)=O)NC(=O)[C@H](CNC(=O)CC(N)CCCN)NC1=O.N=C1NCC[C@H]([C@@H]2NC(=O)/C(=C/NC(N)=O)NC(=O)[C@H](CNC(=O)C[C@@H](N)CCCN)NC(=O)[C@H](CO)NC(=O)[C@@H](N)CNC2=O)N1` [Capreomycin Sulfate] (concentration: 25 µM) displayed a mean cell size in the assay with Jurkat [1] of 0.97 ± 0.044. The molecule also returned a cell count with Jurkat [2] of 0.544 ± 0.14.

In turn, `CO/N=C(\C(=O)N[C@@H]1C(=O)N2C(C(=O)OCOC(=O)C(C)(C)C)=C(/C=C\c3scnc3C)CS[C@H]12)c1csc(N)n1` [Cefditoren Pivoxil] (concentration: 25 µM) displayed a mean cell size in the assay on Jurkat [1] of 0.9999 ± 0.0094. Moreover, in the assay on Jurkat [2], the cell count stood at 0.77 ± 0.14.

With `COC(=O)C1=C(C)NC(C)=C(C(=O)OC)C1c1ccccc1[N+](=O)[O-]` [Nifedipine] (concentration: 2.5 µM), in the assay on Jurkat [1], the mean cell size was determined as 1.02 ± 0.036. In the assay on Jurkat [2], the cell count was 0.92 ± 0.1.

`CN1[C@@H]2CC[C@H]1C[C@@H](OC(c1ccccc1)c1ccccc1)C2` [Benztropine Mesylate] (concentration: 25 µM) had a mean cell size in the assay with Jurkat [1] of 0.976 ± 0.054. This molecule registered a cell count in the assay with Jurkat [2] of 0.666 ± 0.17.

In the assay on Jurkat [1], `CN(C/C=C/c1ccccc1)Cc1cccc2ccccc12` [Naftifine·HCl] (concentration: 25 µM) yielded a mean cell size of 0.956 ± 0.028. The molecule also displayed a cell count in the assay with Jurkat [2] of 0.848 ± 0.089.

With `NNC(=O)c1ccncc1` [Isoniazid] (concentration: 25 µM), the mean cell size in the assay on Jurkat [1] was 0.969 ± 0.022. In the assay on Jurkat [2], this molecule showed a cell count of 0.925 ± 0.019.

The molecule `NCCS` [Cysteamine·HCl] (concentration: 25 µM) had a mean cell size in the assay with Jurkat [1] of 0.957 ± 0.034. Besides, the cell count in the assay with Jurkat [2] was determined as 0.513 ± 0.13.

`O=C1CN2Cc3c(ccc(Cl)c3Cl)N=C2N1` [Anagrelide] (concentration: 25 µM) had a mean cell size in the assay on Jurkat [1] of 1 ± 0.023. In the assay with Jurkat [2], this molecule had a cell count of 0.696 ± 0.12.

Take `O=C1CCC(N2C(=O)c3ccccc3C2=O)C(=O)N1` (stereo not given) [Thalidomide] (concentration: 25 µM): the mean cell size in the assay with Jurkat [1] is 0.922 ± 0.015. The molecule further registered a cell count with Jurkat [2] of 1.01 ± 0.12.

In the case of `Nc1ccc(S(=O)(=O)c2ccc(N)cc2)cc1` [Dapsone] (concentration: 25 µM), in the assay with Jurkat [1], the mean cell size was found to be 0.9573 ± 0.0072. In addition, the cell count with Jurkat [2] was 0.976 ± 0.1.

On to `C[C@H]1[C@H](NC(=O)/C(=N\OC(C)(C)C(=O)O)c2csc(N)n2)C(=O)N1S(=O)(=O)O` [Aztreonam] (concentration: 25 µM), for which the mean cell size with Jurkat [1] was found to be 0.927 ± 0.022. For the same molecule, the cell count with Jurkat [2] was found to be 0.64 ± 0.086.

With `Nc1nc(Cl)nc2c1ncn2[C@@H]1O[C@H](CO)[C@@H](O)[C@@H]1F` [Clofarabine] (concentration: 25 nM), the mean cell size in the assay on Jurkat [1] came to 1.18 ± 0.048. In the assay with Jurkat [2], this molecule had a cell count of 0.26 ± 0.073.

`OC(CCN1CCCCC1)(c1ccccc1)C1CC2C=CC1C2` (stereo not given) [Biperiden·HCl] (concentration: 25 µM) displayed a mean cell size in the assay on Jurkat [1] of 0.951 ± 0.055. In the assay on Jurkat [2], the cell count came out at 0.654 ± 0.12.

The molecule `CN1CCc2cccc3c2[C@H]1Cc1ccc(O)c(O)c1-3` [Apomorphine·HCl Hemihydrate] (concentration: 2.5 µM) had a mean cell size with Jurkat [1] of 1.031 ± 0.0071. Moreover, in the assay on Jurkat [2], the cell count stood at 0.444 ± 0.071.

Take `COc1ccc(Cl)cc1C(=O)NCCc1ccc(S(=O)(=O)NC(=O)NC2CCCCC2)cc1` [Glyburide] (concentration: 25 µM): the mean cell size in the assay on Jurkat [1] was 1.02 ± 0.051. The cell count with Jurkat [2] came to 0.806 ± 0.047.

The molecule `CC(C)Cn1cnc2c(N)nc3ccccc3c21` [Imiquimod] (concentration: 25 µM) yielded a mean cell size in the assay on Jurkat [1] of 0.936 ± 0.018. Also, the cell count in the assay with Jurkat [2] turned out to be 0.44 ± 0.15.

In turn, `O=C(O)c1cc(-c2ccc(F)cc2F)ccc1O` [Diflunisal] (concentration: 25 µM) showed a mean cell size in the assay with Jurkat [1] of 0.989 ± 0.061. The cell count in the assay on Jurkat [2] is 0.666 ± 0.13.

`C[C@]12CCC(=O)C=C1[C@@H]1C[C@@H]1[C@H]1[C@@H]3[C@@H]4C[C@@H]4[C@@]4(CCC(=O)O4)[C@@]3(C)CC[C@@H]12` [Drospirenone] (concentration: 25 µM) yielded a mean cell size in the assay with Jurkat [1] of 0.962 ± 0.03. This molecule also registered a cell count in the assay on Jurkat [2] of 0.692 ± 0.11.

For `CC1=C(C/C=C(\C)CCC[C@H](C)CCC[C@H](C)CCCC(C)C)C(=O)c2ccccc2C1=O` [Phytonadione] (concentration: 25 µM), in the assay on Jurkat [1], the mean cell size is 0.986 ± 0.024. In addition, the cell count in the assay with Jurkat [2] came to 0.886 ± 0.1.

In turn, `CCCNC(C)C(=O)Nc1c(C)csc1C(=O)OC` (stereo not given) [Articaine·HCl] (concentration: 25 µM) gave a mean cell size with Jurkat [1] of 0.96 ± 0.028. The cell count in the assay on Jurkat [2] stood at 0.738 ± 0.059.

`C[N+]1(C)CCC(OC(=O)C(O)(c2ccccc2)C2CCCC2)C1` (stereo not given) [Glycopyrrolate Iodide] (concentration: 25 µM): in the assay with Jurkat [1], the mean cell size worked out at 0.995 ± 0.037. The molecule further came in with a cell count with Jurkat [2] of 0.838 ± 0.061.

For the molecule `CC1(C)S[C@@H]2[C@H](NC(=O)COc3ccccc3)C(=O)N2[C@H]1C(=O)O` [Penicillin V Potassium] (concentration: 25 µM), in the assay on Jurkat [1], the mean cell size is 0.994 ± 0.015. The molecule also registered a cell count with Jurkat [2] of 1.09 ± 0.09.

In turn, `CCCN[C@H]1CCc2nc(N)sc2C1` [Pramipexole Dihydrochloride Monohydrate] (concentration: 25 µM) gave a mean cell size in the assay on Jurkat [1] of 1 ± 0.037. Also, in the assay on Jurkat [2], the cell count is 0.631 ± 0.011.

In turn, `CCOc1ccccc1OCCN[C@H](C)Cc1ccc(OC)c(S(N)(=O)=O)c1` [Tamsulosin·HCl] (concentration: 25 µM) yielded a mean cell size with Jurkat [1] of 0.988 ± 0.037. Moreover, the cell count in the assay with Jurkat [2] is 0.808 ± 0.079.
